This is a sample that favours compounds with a hit; in the whole collection about 2.4% have one here.
D2 PAM-1 – D2 dopamine receptor (human) potentiation. P14416. 340,000 compounds, 0.34% hits. potentiation, % at 10 µM. HEK293 T-REx D2, calcium flux, EC20 dopamine potentiation;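 active = potentiation over 3 SD above the plate norm, cut at about 30% in these data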
Target sequence (P14416 whole entry, looked up): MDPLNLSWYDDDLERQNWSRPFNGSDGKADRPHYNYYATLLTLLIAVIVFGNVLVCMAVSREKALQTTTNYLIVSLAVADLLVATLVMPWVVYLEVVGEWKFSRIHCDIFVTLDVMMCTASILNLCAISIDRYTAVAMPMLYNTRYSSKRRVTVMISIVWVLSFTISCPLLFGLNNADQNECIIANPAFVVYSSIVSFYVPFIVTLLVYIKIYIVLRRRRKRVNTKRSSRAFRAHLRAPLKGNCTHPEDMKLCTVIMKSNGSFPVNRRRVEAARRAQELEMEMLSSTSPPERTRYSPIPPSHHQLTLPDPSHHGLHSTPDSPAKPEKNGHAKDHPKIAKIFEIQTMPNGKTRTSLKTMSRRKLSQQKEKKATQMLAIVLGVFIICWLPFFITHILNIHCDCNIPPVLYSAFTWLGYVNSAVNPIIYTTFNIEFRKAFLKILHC
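Potentiation of an EC20 dopamine calcium response is measured in a force-coupled, tetracycline-inducible Hek293 Trex D2 line. Compound-only kinetic reads over 180 s flag agonists before dopamine addition.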
D2 PAM-2 – human D2 receptor positive allosteric modulation; potentiation, % (test concentration not listed); DiscoveRx D2 beta-arrestin cells, luminescence, 90 min; 100% = 57 uM dopamine signal; P14416; 360,000 compounds, 0.23% hits; in the data active = potentiation above about 50%
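PathHunter beta-arrestin assay in DiscoveRx D2 cells. Compounds were added with an EC20 of dopamine (50 nM final) for 90 min at 37 deg C. Luminescence was read 1 h after detection reagent, with 57 uM dopamine as the EC100 control.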
D2 ag-1 – agonists of human D2 dopamine receptor (beta-arrestin) | P14416 | activation, % (no concentration beside the values) | 360,000 compounds, 0.084% hits | DiscoveRx PathHunter D2 beta-arrestin, luminescence, 90 min; 100% = 57 uM dopamine signal | AID 624465; in the data active = activation above about 40%
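Agonist mode: compounds alone added to overnight-plated D2 PathHunter cells for 90 min at 37 C, with 57 uM final dopamine (EC100) defining full response. Beta-arrestin recruitment detected by chemiluminescent reagent, read after 1 h at ambient temperature.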
D2 antagonist – D2 dopamine receptor (human) antagonism; HEK293 TREx D2 cells, calcium flux, dopamine EC80; inhibition, % at 10 µM; AID 485344; 340,000 compounds, 2% hits; in the data active = inhibition above about 30%; inactive = below that, where a call was filed
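Compounds are added to dye-loaded, induced HEK293 T-REx cells coupled to calcium release via D2; after a 3 min kinetic read an EC80 dopamine stimulus is given and fluorescence is recorded for 3 more min.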
D2 ag-2 – activates the human D2 dopamine receptor; activation, % at 2 µM; AID 485358; HEK293 T-REx D2 cells, calcium flux agonist mode; P14416; 340,000 compounds, 0.53% hits;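 active = activation over 3 SD above normal in the single-dose calcium agonist read, cut at about 30% in these data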
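Agonism is scored from calcium flux in a force-coupled, inducible HEK293 cell line expressing D2, read kinetically for 180 s after compound addition against dopamine controls.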
Hits are given with their value.

`CCCC1=Nc2cc(C(=O)NCCCN(CC)CC)ccc2Sc2ccccc21` gave D2 PAM-1 inactive and D2 ag-2 inactive.
For O=C1CC(c2ccc(F)cc2)c2c(c3ccccc3oc2=O)O1 (stereo not drawn) the results were D2 PAM-1 inactive.
Screening ON1C2CCCCC2N(O)C1c1ccccc1F (stereo not drawn) returned D2 PAM-1 inactive, D2 PAM-2 inactive, D2 ag-1 inactive, D2 antagonist 50 and D2 ag-2 inactive.
`Cn1c(=O)n(C)c2cc(CNCCc3ccccc3)ccc21` gave D2 ag-2 inactive.
Screening O=C(Nc1ccc2c(c1)OCCO2)c1cccn(Cc2cccc(F)c2)c1=O returned D2 PAM-1 inactive and D2 ag-2 inactive.
`CC1CCC2[C@@H](C)C(=O)OC3O[C@]4(C)CCC1C32OO4` (stereo partly drawn) gave D2 PAM-2 53 and D2 ag-1 inconclusive.
`CNc1ccc2oc(C[C@H]3O[C@@]4(CC[C@H]3C)O[C@H]([C@H](C)C(=O)c3ccc[nH]3)[C@H](C)C[C@H]4C)nc2c1C(=O)O` gave D2 PAM-1 inactive, D2 PAM-2 inactive, D2 ag-1 inactive, D2 antagonist 62 and D2 ag-2 96.
Nc1c([N+](=O)[O-])cc(F)c(N2CCNCC2)c1Br was read as D2 PAM-1 inactive, D2 PAM-2 inactive, D2 ag-1 inactive, D2 antagonist inactive and D2 ag-2 inactive.
For Cc1ccccc1OCC(=O)N1CCN(CCc2ccccn2)CC1 the results were D2 PAM-1 inactive and D2 ag-2 inactive.
`COc1ccc2c(c1OC)CN1CCc3cc4c(cc3C1C2)OCO4` (stereo not drawn) gave D2 PAM-1 inactive, D2 PAM-2 inactive, D2 ag-1 inactive, D2 antagonist 86 and D2 ag-2 inactive.
For c1cc2n(c1)-c1c(ccc3c1OCO3)CNC2c1ccc2c(c1)OCO2 (stereo not drawn) the results were D2 PAM-1 inactive, D2 PAM-2 inactive, D2 ag-1 inactive, D2 antagonist 51 and D2 ag-2 inactive.
`CCCN1CCc2cccc3c2[C@H]1Cc1ccc(O)c(O)c1-3` gave D2 PAM-2 136 and D2 ag-1 121.
Cc1cccc(-n2c(CC3C(=O)Nc4ccc(C)cc43)nc3ccccc3c2=O)c1 (stereo not drawn) was read as D2 PAM-1 inactive and D2 ag-2 inactive.
`CCCCCCn1c(O)c(C=Nc2ccccc2N2CCOCC2)c(=O)[nH]c1=S` gave D2 PAM-1 inactive, D2 PAM-2 inactive, D2 ag-1 inactive, D2 antagonist 37 and D2 ag-2 inactive.
For CCOC(=O)C1(CCc2ccccc2)CCN(Cc2cccc3cnccc23)CC1 the results were D2 PAM-1 inactive, D2 PAM-2 inactive, D2 ag-1 inactive, D2 antagonist inactive and D2 ag-2 inactive.
Screening CN1CCN(c2c(F)cc([N+](=O)[O-])c(N)c2Br)CC1 returned D2 PAM-1 inactive, D2 PAM-2 inactive, D2 ag-1 inactive, D2 antagonist 35 and D2 ag-2 inactive.
`CCCc1nc(SC)ncc1C(=O)Nc1ccc(Cl)cc1C(=O)c1ccccc1` gave D2 ag-2 inactive.
CCN1CCN(Cc2cc(Br)ccc2O)CC1 was read as D2 PAM-1 inactive, D2 PAM-2 inactive, D2 ag-1 inactive, D2 antagonist 64 and D2 ag-2 inactive.
For COc1ccc(Cl)cc1NC(=O)CN1C(=O)CN=C(c2ccccc2)c2cc(Cl)ccc21 the results were D2 PAM-1 inactive and D2 ag-2 inactive.
`CSc1ccc(CN2CCN(Cc3ccccc3Cl)CC2)cc1` gave D2 PAM-1 inactive, D2 PAM-2 inactive, D2 ag-1 inactive, D2 antagonist 70 and D2 ag-2 inactive.
CC1(C)CSC(=NCc2ccccc2)N1 was read as D2 PAM-1 inactive, D2 PAM-2 inactive, D2 ag-1 inactive, D2 antagonist 56 and D2 ag-2 73.
Cn1c(=O)n(C)c2cc(CNCCc3ccc(F)cc3)ccc21 was read as D2 PAM-1 inactive and D2 ag-2 inactive.
Cc1ccccc1-c1nn2c(=O)cc(CN3CCN(C(=O)COc4ccccc4Cl)CC3)nc2s1 was read as D2 PAM-1 inactive and D2 ag-2 inactive.
